The other results are listed elsewhere or left out. Records with an inconclusive call do not appear. Unmarked numbers belong to inactive results. Active and inactive are the calls of the source. Calls follow the shape of the dose curve; as a rule, active = well fitted inhibition curve with a large enough effect; inconclusive = small, poorly fitted or top-dose-only effect; inactive = no such curve, though single readings can be large or run the other way.
These molecules were tested against Regulator of G-protein signaling 12 (Homo sapiens) (UniProt O14924) (assay: Confirmation qHTS Assay for Inhibitors of RGS12 GoLoco Motif Activity (Red Fluorophore)). Details: Gai1/rhodamine-RGS12 GoLoco peptide fluorescence polarization; series mostly up to 57.1 µM; activity, negative = inhibition: at the top concentration.
Regulator of G-protein signaling 12 (Homo sapiens), sequence (O14924 whole entry, looked up): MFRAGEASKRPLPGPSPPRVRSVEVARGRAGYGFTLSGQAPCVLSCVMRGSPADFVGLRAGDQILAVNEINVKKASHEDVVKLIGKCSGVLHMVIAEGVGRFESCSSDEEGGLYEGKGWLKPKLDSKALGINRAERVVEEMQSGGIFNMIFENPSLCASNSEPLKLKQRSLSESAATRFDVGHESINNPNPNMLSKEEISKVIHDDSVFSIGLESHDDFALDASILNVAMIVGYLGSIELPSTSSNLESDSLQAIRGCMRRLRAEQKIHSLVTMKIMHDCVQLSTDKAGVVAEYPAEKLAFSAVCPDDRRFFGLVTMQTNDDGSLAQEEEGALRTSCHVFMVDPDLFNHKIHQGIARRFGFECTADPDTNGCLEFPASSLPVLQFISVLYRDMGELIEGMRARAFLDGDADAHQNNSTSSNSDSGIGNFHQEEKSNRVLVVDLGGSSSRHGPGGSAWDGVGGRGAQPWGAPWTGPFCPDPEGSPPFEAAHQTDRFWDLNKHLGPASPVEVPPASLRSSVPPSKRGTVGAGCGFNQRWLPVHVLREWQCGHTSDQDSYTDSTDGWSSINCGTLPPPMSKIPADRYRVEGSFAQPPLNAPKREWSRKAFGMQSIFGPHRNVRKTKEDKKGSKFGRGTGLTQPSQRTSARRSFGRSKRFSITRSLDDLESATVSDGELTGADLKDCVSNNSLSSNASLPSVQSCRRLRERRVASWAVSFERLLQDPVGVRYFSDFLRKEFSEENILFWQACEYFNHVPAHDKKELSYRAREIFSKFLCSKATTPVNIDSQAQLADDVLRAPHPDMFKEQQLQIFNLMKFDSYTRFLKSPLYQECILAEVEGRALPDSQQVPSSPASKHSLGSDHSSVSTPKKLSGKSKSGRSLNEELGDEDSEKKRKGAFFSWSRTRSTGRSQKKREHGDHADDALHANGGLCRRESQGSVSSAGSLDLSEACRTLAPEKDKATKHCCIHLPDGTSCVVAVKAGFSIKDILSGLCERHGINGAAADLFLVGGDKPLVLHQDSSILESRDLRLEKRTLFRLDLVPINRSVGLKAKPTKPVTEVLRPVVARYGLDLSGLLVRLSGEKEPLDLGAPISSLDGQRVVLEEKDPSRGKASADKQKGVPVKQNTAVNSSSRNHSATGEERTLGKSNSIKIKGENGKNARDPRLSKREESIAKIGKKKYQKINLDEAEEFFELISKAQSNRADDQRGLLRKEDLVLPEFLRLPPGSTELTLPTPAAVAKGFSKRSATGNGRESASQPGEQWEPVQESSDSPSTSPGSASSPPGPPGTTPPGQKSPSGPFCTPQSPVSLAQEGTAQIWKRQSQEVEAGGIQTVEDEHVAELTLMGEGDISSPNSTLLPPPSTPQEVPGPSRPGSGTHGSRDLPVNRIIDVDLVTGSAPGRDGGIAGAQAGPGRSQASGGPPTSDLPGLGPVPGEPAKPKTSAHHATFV
Source text: G-protein-coupled receptors (GPCRs) are major targets for drug discovery. The regulator of G-protein signaling (RGS)-protein family has important roles in GPCR signal transduction. RGS proteins contain a conserved RGS-box, which is often accompanied by other signaling regulatory elements. RGS proteins accelerate the deactivation of G proteins to reduce GPCR signaling; however, some also have an effector function and transmit signals. Combining GPCR agonists with RGS inhibitors should potentiate responses, and could markedly increase the agonist's regional specificity. The diversity of RGS proteins with highly localized and dynamically regulated distributions in brain makes them attractive targets for pharmacotherapy of central nervous system disorders. […] A complex of Gai1 and fluorescently labeled G-alpha-binding peptide (the "GoLoco motif") derived from RGS12 is incubated with library members. Inhibitors of the binding are detected by a decrease in the fluorescence polarization (FP) of the fluorophore. Protein was supplied by Prof. David Siderovski, University of North Carolina at Chapel Hill. This BioAssay is a confirmatory run of primary qHTS protocol (AID: 880). See following reference for more details: Kimple AJ, et al. Comb Chem High Throughput Screen. 2008 Jun;11(5):396-409. Assay Submitter: Siderovski, David P, University of North Carolina at Chapel Hill Screening Center PI: Austin, C.P. Screening Center: NIH Chemical Genomics Center [NCGC] NIH Grant: NS053754-01
Reagents/Controls: Assay Buffer: 10 mM Tris-HCl, 150 mM NaCl, 0.1 mM GDP (prepared fresh), and 0.05% NP40 at pH 7.5. […] 15 nM Rhodamine labeled peptide/25 nM protein in columns 1, 2, 5 - 48. Titration of unlabeled peptide control ([H][…][NH2], custom synthesized and HPLC-purified by Tufts University Core Facility) from 20 mM, then 1:2 dilution, 16-point in duplicate, pin-transferred to column 2, rows 1 to 32. Column 1 is neutral. Rhodamine-labeled peptide (Rhodamine-[…]-NH2) was custom-synthesized and HPLC-purified by Invitrogen (Carlsbad, CA). Assay Steps. Four uL of reagents were dispensed to 1536-well Greiner black solid-bottom plates. Compounds and controls (23 nL) were transferred via Kalypsys PinTool. The plates were incubated for 10 min at room temperature, and then read on ViewLux (Perkin-Elmer) High-throughput CCD imager using BODIPY for the rhodamine-labeled decapeptide probe. During dispense, reagent bottles were kept submerged into 4 deg C water bath and all liquid lines were covered with aluminum foil to minimize probe and protein degradation. All screening operations were performed on a Kalypsys robotic system (Kalypsys, Inc., San Diego, CA) containing one RX-130 and two RX-90 anthropomorphic robotic arms.

Compound | activity, negative = inhibition | Potency
O=C(Nc1cccc(Nc2nccc(Nc3cccc(C(F)(F)F)c3)n2)c1)C1CC1 | 11.2% | 
CCn1c(SCC(=O)NCc2ccco2)nnc1-c1ccc(N)cc1 | 13.1% | 
Cc1cc2nc3c(=O)n(Cc4ccccc4)c(=O)[nH]c3nc2cc1N |  | 3.98 µM (active)
Cc1nn(C)cc1N1C(=O)c2cccc3c(N)ccc(c23)C1=O |  | 14.1 µM (active)
